The results in this text go back to PubChem BioAssay (NCI).

A short description of this assay: NCI Yeast Anticancer Drug Screen. Data for the sgs1 strain (AID 173).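 Note: 0% = growth of vehicle-only control cultures.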 Conditions: S. cerevisiae sgs1 mutant, hits give high values. As to the method: Growth inhibition of yeast strains with defined genetic alterations is measured as a screen for potential anti-cancer activity. Selected strains with alterations in DNA damage repair or cell cycle control were exposed to compounds and growth inhibition was measured relative to vehicle treated controls. The strain used in this assay is sgs1

Compounds without any hit were thinned out: in the full panel of roughly 79,000, 15% have a hit. Calls of active or inactive are those of the source. Cut-off read from the data, not from the text of the source: active = growth inhibition above about 70%; inactive = the rest.

As for `O=C1c2ccc(O)cc2C(=O)c2c(O)ccc(O)c21`, the growth inhibition is 3% (inactive) (at 1.2 µM); 19% (inactive) (at 3.7 µM); 90% (active) (at 11.0 µM); 95% (active) (at 33.0 µM); 91% (active) (at 100.0 µM).

As to `Cc1cccc[c]1[Sn]([Cl])([S]/C(C#N)=N/N=C/c1ccc(N(C)C)cc1)[c]1ccccc1C`, the growth inhibition (at 1.2 µM) was -1% (inactive); the growth inhibition (at 3.7 µM) is -3% (inactive); the growth inhibition (at 11.0 µM) is -1% (inactive); the growth inhibition (at 33.0 µM) is 66% (inactive); the growth inhibition (at 100.0 µM) is 94% (active).

As to `S=c1[nH]nc(Cc2ccccc2)c(=S)[nH]1`, the growth inhibition was 2% (inactive) (at 1.2 µM); 10% (inactive) (at 3.7 µM); 64% (inactive) (at 11.0 µM); 95% (active) (at 33.0 µM); 97% (active) (at 100.0 µM).

For `Cc1ccc2c(/C=C/c3ccc(N(C)C)cc3)ccnc2c1C`, the growth inhibition is -26% (inactive) (at 1.2 µM); -51% (inactive) (at 3.7 µM); -4% (inactive) (at 11.0 µM); 82% (active) (at 33.0 µM); 87% (active) (at 100.0 µM).

Consider `Cc1ccc(C(C)C)c(C(=C2C=CC(=[N+](C)C)C=C2)c2c(C(C)C)ccc(C)c2O)c1O`, for which the growth inhibition is 0% (inactive) (at 1.2 µM); 14% (inactive) (at 3.7 µM); 97% (active) (at 11.0 µM); 94% (active) (at 33.0 µM); 82% (active) (at 100.0 µM).

On to `Cc1nc2ccccc2c(=O)n1NC(=O)c1ccc(CS)cc1`, for which the growth inhibition by setting is: (at 1.2 µM) 15% (inactive); (at 3.7 µM) 11% (inactive); (at 11.0 µM) 20% (inactive); (at 33.0 µM) 61% (inactive); (at 100.0 µM) 95% (active).

As for `CCC1SC(=S)N(c2ccc(Cl)cc2)C1=O` (stereo not given), the growth inhibition was -8% (inactive) (at 1.2 µM); -8% (inactive) (at 3.7 µM); 22% (inactive) (at 11.0 µM); 75% (active) (at 33.0 µM); 98% (active) (at 100.0 µM).

On to `COc1ccc(C(=O)OCCc2ccccc2)cc1`, for which the growth inhibition reads like this: (at 1.2 µM) -15% (inactive); (at 3.7 µM) 7% (inactive); (at 11.0 µM) -18% (inactive); (at 33.0 µM) -2% (inactive); (at 100.0 µM) -4% (inactive).
